# The source made the active and inactive calls. How the source made its calls: active means hit-call score of the fitted dose curve at least 0.9, where 1 is the maximum; inactive means score below 0.9.
# Key:
# [1] = CEETOX_H295R_PROG: CeeTox H295R High-throughput Steroidogenesis Assay for Progesterone (PROG) (AID 2283442); settings: actives raise or lower the signal;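 on AC50: human H295R adrenal cells primed with 10 µM forskolin before dosing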
# Outline: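 H295R adrenal cells prestimulated 48 h with 10 uM forskolin, then exposed 48 h to test chemical in 0.1% DMSO. Progesterone in medium quantified by HPLC-MS/MS after MTBE extraction; viability checked by MTT in same wells.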
# [2] = read-out: Tumor necrosis factor receptor superfamily member 6 (Homo sapiens) (UniProt P25445); experiment: LTEA_HepaRG_FAS: Life Technologies and Expression Analysis (LTEA) Assay for Fas cell surface death receptor (FAS) using HepaRG (AID 2283447); settings: mRNA level, 48 h; actives raise or lower the signal
# Outline: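 Differentiated HepaRG cells in serum-free induction medium were exposed 48 h to 8 half-log concentrations up to 100 uM in 0.5% DMSO, in duplicate. FAS mRNA was measured by qRT-PCR normalised to ACTB, GAPDH and POLR2A; bidirectional fit versus DMSO.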
# [3] = read-out: Fatty acid synthase (Homo sapiens) (UniProt P49327); experiment: LTEA_HepaRG_FASN: Life Technologies and Expression Analysis (LTEA) Assay for Fatty Acid Synthase (FASN) using HepaRG (AID 2283448); settings: mRNA level, 48 h; actives raise or lower the signal
# Outline: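 HepaRG, 48 h exposure, 8-pt half-log series top 100 uM, 0.5% DMSO vehicle, duplicates. Readout: FASN transcript by Fluidigm qRT-PCR; housekeeping-normalized; bidirectional curve fit vs DMSO baseline.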
# [4] = read-out: Cyclin D2 (CCND2), CCND2 (gene 894); experiment: LTEA_HepaRG_CCND2: Life Technologies and Expression Analysis (LTEA) Assay for Cyclin D2 (CCND2) using HepaRG (AID 2283449); settings: mRNA level, 48 h; actives raise or lower the signal;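 further: CCND2 transcript measured by TaqMan qRT-PCR and normalised to three housekeeping genes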
# Outline: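 HepaRG, 48 h dosing, 8-pt half-log curve from 100 uM, 0.5% DMSO; duplicate wells. Readout: CCND2 transcript by microfluidic qRT-PCR, housekeeping-normalised; bidirectional fit vs DMSO baseline.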
# [5] = read-out: Cyclin Dependent Kinase Inhibitor 1A (CDKN1A), CDKN1A (gene 1026); experiment: LTEA_HepaRG_CDKN1A: Life Technologies and Expression Analysis (LTEA) Assay for Cyclin Dependent Kinase Inhibitor 1A (CDKN1A) using HepaRG (AID 2283450); settings: mRNA level, 48 h; actives raise or lower the signal
# Outline: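 Differentiated HepaRG cells in serum-free induction medium, exposed 48 h in duplicate to eight half-log concentrations up to 100 uM in 0.5% DMSO. mRNA measured by TaqMan qRT-PCR, normalized to ACTB, GAPDH, POLR2A; bidirectional fit versus DMSO.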
# [6] = read-out: catalase (CAT), CAT (gene 847); experiment: LTEA_HepaRG_CAT: Life Technologies and Expression Analysis (LTEA) Assay for catalase (CAT) using HepaRG (AID 2283452); settings: mRNA level, 48 h; actives raise or lower the signal
# Outline: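 HepaRG cells in serum-free induction medium, 0.5% DMSO vehicle, exposed 48 h in duplicate over 8 half-log concentrations from 100 uM. CAT mRNA measured by qRT-PCR, normalized to ACTB, GAPDH, POLR2A; bidirectional fit versus DMSO.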
# [7] = read-out: Cytochrome P450 (CYP1A1), CYP1A1 (gene 1543); experiment: LTEA_HepaRG_CYP1A1: Life Technologies and Expression Analysis (LTEA) Assay for Cytochrome P450 (CYP1A1) using HepaRG (AID 2283454); settings: mRNA level, 48 h; actives raise or lower the signal
# Outline: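 Differentiated human HepaRG cells, after 48 h plating, exposed in duplicate for 48 h in serum-free induction medium to 8 half-log concentrations up to 100 uM in 0.5% DMSO. CYP1A1 mRNA by qRT-PCR, normalized to ACTB/GAPDH/POLR2A; bidirectional fit versus DMSO.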
# [8] = read-out: CFLAR gene, CFLAR (gene 8837); experiment: LTEA_HepaRG_CFLAR: Life Technologies and Expression Analysis (LTEA) Assay for CFLAR gene using HepaRG (AID 2283455); settings: mRNA level, 48 h; actives raise or lower the signal
# Outline: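 qRT-PCR read-out (Fluidigm/TaqMan) of CFLAR mRNA, normalized to three housekeeping genes, in differentiated human HepaRG cells after 48 h chemical exposure; 8-point half-log series from 100 uM in 0.5% DMSO; bidirectional curve fitting versus DMSO.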
# [9] = read-out: Forkhead box O1 (FOXO1), FOXO1 (gene 2308); experiment: LTEA_HepaRG_FOXO1: Life Technologies and Expression Analysis (LTEA) Assay for Forkhead box O1 (FOXO1) using HepaRG (AID 2283456); settings: mRNA level, 48 h; actives raise or lower the signal
# Outline: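 HepaRG, 48 h exposure, 8-pt half-log series from 100 uM in 0.5% DMSO, duplicates; Fluidigm qRT-PCR mRNA, housekeeping-normalised; bidirectional fit vs DMSO baseline.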
# [10] = read-out: growth arrest and DNA damage 45 (GADD45A), GADD45A (gene 1647); experiment: LTEA_HepaRG_GADD45A: Life Technologies and Expression Analysis (LTEA) Assay for growth arrest and DNA damage 45 (GADD45A) using HepaRG (AID 2283458); settings: mRNA level, 48 h; actives raise or lower the signal
# Outline: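 HepaRG, 48 h exposure, 8 conc. (top 100 uM, half-log steps), 0.5% DMSO vehicle, duplicates. Read-out: qRT-PCR mRNA level, housekeeping-normalized (ACTB/GAPDH/POLR2A). Curves fit bidirectionally vs DMSO baseline.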
# [11] = read-out: Forkhead box O3 (FOXO3), FOXO3 (gene 2309); experiment: LTEA_HepaRG_FOXO3: Life Technologies and Expression Analysis (LTEA) Assay for Forkhead box O3 (FOXO3) using HepaRG (AID 2283459); settings: mRNA level, 48 h; actives raise or lower the signal
# Outline: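 qRT-PCR readout of FOXO3 transcript, normalized to three housekeeping genes (ACTB, GAPDH, POLR2A); gain or loss fitted against 0.5% DMSO vehicle. HepaRG cells, 48 h chemical exposure, 8-point half-log series, top 100 uM.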
# [12] = read-out: ABC Transporter (ABCB1), ABCB1 (gene 5243); experiment: LTEA_HepaRG_ABCB1: Life Technologies and Expression Analysis (LTEA) Assay for ABC Transporter (ABCB1) using HepaRG (AID 2283460); settings: mRNA level, 48 h; actives raise or lower the signal
# Outline: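 HepaRG, 48 h exposure, 8-pt half-log series from 100 uM, 0.5% DMSO vehicle, duplicates. Readout: ABCB1 transcript by Fluidigm TaqMan qRT-PCR, housekeeping-normalized; bidirectional curve fit vs DMSO baseline.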
# [13] = read-out: growth arrest and DNA damage 45 (GADD45B), GADD45B (gene 4616); experiment: LTEA_HepaRG_GADD45B: Life Technologies and Expression Analysis (LTEA) Assay for growth arrest and DNA damage 45 (GADD45B) using HepaRG (AID 2283461); settings: mRNA level, 48 h; actives raise or lower the signal
# Outline: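 Differentiated human HepaRG cells in serum-free induction medium exposed 48 h in duplicate to eight concentrations, top 100 uM, half-log steps, 0.5% DMSO. GADD45B mRNA by TaqMan qRT-PCR, normalized to ACTB, GAPDH, POLR2A; bidirectional fit versus DMSO.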
# [14] = read-out: ABC Transporter (ABCC3), ABCC3 (gene 8714); experiment: LTEA_HepaRG_ABCC3: Life Technologies and Expression Analysis (LTEA) Assay for ABC Transporter (ABCC3) using HepaRG (AID 2283462); settings: mRNA level, 48 h; actives raise or lower the signal
# Outline: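 Differentiated human HepaRG cells exposed 48 h in serum-free induction medium, 0.5% DMSO vehicle, 8-point half-log series to 100 uM in duplicate. ABCC3 mRNA by qRT-PCR, normalised to ACTB, GAPDH, POLR2A; bidirectional fit vs DMSO.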
# [15] = read-out: ABC Transporter (ABCB11), ABCB11 (gene 8647); experiment: LTEA_HepaRG_ABCB11: Life Technologies and Expression Analysis (LTEA) Assay for ABC Transporter (ABCB11) using HepaRG (AID 2283463); settings: mRNA level, 48 h; actives raise or lower the signal
# Outline: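 HepaRG, 48 h exposure, 8-pt half-log CRC top 100 uM, 0.5% DMSO vehicle, duplicates. Readout: TaqMan qRT-PCR of ABCB11 mRNA, housekeeping-normalized (ACTB/GAPDH/POLR2A). Bidirectional fit vs DMSO baseline.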
# [16] = read-out: ABC Transporter (ABCC2), ABCC2 (gene 1244); experiment: LTEA_HepaRG_ABCC2: Life Technologies and Expression Analysis (LTEA) Assay for ABC Transporter (ABCC2) using HepaRG (AID 2283464); settings: mRNA level, 48 h; actives raise or lower the signal
# Outline: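 Differentiated HepaRG cells in serum-free induction medium exposed 48 h to eight half-log concentrations up to 100 uM, 0.5% DMSO, in duplicate. ABCC2 mRNA measured by qRT-PCR (TaqMan, Fluidigm), normalized to ACTB, GAPDH and POLR2A. Fitted in both directions against DMSO.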
# [17] = read-out: Broad substrate specificity ATP-binding cassette transporter ABCG2 (Homo sapiens) (UniProt Q9UNQ0); experiment: LTEA_HepaRG_ABCG2: Life Technologies and Expression Analysis (LTEA) Assay for ABC Transporter (ABCG2) using HepaRG (AID 2283465); settings: mRNA level, 48 h; actives raise or lower the signal
# Outline: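 HepaRG, 48 h exposure, 8-pt half-log series from 100 uM, 0.5% DMSO vehicle, duplicates. Readout: ABCG2 transcript by qRT-PCR (Fluidigm array), housekeeping-normalized; bidirectional curve fit relative to DMSO baseline.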
# [18] = read-out: Cyclin D1 (CCND1), CCND1 (gene 595); experiment: LTEA_HepaRG_CCND1: Life Technologies and Expression Analysis (LTEA) Assay for Cyclin D1 (CCND1) using HepaRG (AID 2283451); settings: mRNA level, 48 h; actives raise or lower the signal
# Outline: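 Differentiated HepaRG cells exposed 48 h in serum-free induction medium to eight half-log concentrations from 100 uM top, 0.5% DMSO, duplicates. CCND1 mRNA measured by Fluidigm TaqMan qRT-PCR, normalised to ACTB, GAPDH, POLR2A; bidirectional fit.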
# [19] = read-out: flavin-containing dimethylaniline monooxygenases 3 (FMO3), FMO3 (gene 2328); experiment: LTEA_HepaRG_FMO3: Life Technologies and Expression Analysis (LTEA) Assay for flavin-containing dimethylaniline monooxygenases 3 (FMO3) using HepaRG (AID 2283453); settings: mRNA level, 48 h; actives raise or lower the signal
# Outline: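 Eight-point concentration-response in serum-free HepaRG cultures (top 100 uM, 0.5% DMSO, 48 h). Read-out: FMO3 mRNA level normalized to three endogenous control genes, fitted bidirectionally versus vehicle.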
# [20] = CEETOX_H295R_TESTO: CeeTox H295R High-throughput Steroidogenesis Assay for Testosterone (TESTO) (AID 2283457); settings: actives raise or lower the signal;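 further: cells exposed to chemicals for 48 h before medium collection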
# Outline: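 H295R adrenal cells, passage ≤10, exposed to chemicals for 48 h. Testosterone in medium measured by MTBE extraction and HPLC-MS/MS against a 7-point standard curve. Bidirectional fit versus DMSO; MTT viability checked in the same wells.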
# Sequence of Broad substrate specificity ATP-binding cassette transporter ABCG2 (Homo sapiens) (Q9UNQ0 whole entry, looked up): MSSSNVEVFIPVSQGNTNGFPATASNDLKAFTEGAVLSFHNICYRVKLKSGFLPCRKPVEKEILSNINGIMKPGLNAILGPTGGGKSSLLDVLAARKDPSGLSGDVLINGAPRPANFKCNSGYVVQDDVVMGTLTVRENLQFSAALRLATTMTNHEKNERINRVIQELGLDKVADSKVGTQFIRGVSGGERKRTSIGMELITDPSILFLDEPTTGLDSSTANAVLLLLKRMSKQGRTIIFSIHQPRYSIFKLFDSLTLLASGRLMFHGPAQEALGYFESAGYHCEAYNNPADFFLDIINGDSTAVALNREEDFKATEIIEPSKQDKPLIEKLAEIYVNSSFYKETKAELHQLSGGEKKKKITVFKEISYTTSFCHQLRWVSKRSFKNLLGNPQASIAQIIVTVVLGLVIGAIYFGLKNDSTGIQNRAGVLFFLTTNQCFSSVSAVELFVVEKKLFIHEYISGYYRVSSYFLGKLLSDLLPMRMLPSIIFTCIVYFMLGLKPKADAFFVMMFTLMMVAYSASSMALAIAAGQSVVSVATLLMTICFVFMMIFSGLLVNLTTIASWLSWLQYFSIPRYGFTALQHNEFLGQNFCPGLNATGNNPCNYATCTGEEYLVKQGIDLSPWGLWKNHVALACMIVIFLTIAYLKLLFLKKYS
# Sequence of Fatty acid synthase (Homo sapiens) (P49327 whole entry, looked up): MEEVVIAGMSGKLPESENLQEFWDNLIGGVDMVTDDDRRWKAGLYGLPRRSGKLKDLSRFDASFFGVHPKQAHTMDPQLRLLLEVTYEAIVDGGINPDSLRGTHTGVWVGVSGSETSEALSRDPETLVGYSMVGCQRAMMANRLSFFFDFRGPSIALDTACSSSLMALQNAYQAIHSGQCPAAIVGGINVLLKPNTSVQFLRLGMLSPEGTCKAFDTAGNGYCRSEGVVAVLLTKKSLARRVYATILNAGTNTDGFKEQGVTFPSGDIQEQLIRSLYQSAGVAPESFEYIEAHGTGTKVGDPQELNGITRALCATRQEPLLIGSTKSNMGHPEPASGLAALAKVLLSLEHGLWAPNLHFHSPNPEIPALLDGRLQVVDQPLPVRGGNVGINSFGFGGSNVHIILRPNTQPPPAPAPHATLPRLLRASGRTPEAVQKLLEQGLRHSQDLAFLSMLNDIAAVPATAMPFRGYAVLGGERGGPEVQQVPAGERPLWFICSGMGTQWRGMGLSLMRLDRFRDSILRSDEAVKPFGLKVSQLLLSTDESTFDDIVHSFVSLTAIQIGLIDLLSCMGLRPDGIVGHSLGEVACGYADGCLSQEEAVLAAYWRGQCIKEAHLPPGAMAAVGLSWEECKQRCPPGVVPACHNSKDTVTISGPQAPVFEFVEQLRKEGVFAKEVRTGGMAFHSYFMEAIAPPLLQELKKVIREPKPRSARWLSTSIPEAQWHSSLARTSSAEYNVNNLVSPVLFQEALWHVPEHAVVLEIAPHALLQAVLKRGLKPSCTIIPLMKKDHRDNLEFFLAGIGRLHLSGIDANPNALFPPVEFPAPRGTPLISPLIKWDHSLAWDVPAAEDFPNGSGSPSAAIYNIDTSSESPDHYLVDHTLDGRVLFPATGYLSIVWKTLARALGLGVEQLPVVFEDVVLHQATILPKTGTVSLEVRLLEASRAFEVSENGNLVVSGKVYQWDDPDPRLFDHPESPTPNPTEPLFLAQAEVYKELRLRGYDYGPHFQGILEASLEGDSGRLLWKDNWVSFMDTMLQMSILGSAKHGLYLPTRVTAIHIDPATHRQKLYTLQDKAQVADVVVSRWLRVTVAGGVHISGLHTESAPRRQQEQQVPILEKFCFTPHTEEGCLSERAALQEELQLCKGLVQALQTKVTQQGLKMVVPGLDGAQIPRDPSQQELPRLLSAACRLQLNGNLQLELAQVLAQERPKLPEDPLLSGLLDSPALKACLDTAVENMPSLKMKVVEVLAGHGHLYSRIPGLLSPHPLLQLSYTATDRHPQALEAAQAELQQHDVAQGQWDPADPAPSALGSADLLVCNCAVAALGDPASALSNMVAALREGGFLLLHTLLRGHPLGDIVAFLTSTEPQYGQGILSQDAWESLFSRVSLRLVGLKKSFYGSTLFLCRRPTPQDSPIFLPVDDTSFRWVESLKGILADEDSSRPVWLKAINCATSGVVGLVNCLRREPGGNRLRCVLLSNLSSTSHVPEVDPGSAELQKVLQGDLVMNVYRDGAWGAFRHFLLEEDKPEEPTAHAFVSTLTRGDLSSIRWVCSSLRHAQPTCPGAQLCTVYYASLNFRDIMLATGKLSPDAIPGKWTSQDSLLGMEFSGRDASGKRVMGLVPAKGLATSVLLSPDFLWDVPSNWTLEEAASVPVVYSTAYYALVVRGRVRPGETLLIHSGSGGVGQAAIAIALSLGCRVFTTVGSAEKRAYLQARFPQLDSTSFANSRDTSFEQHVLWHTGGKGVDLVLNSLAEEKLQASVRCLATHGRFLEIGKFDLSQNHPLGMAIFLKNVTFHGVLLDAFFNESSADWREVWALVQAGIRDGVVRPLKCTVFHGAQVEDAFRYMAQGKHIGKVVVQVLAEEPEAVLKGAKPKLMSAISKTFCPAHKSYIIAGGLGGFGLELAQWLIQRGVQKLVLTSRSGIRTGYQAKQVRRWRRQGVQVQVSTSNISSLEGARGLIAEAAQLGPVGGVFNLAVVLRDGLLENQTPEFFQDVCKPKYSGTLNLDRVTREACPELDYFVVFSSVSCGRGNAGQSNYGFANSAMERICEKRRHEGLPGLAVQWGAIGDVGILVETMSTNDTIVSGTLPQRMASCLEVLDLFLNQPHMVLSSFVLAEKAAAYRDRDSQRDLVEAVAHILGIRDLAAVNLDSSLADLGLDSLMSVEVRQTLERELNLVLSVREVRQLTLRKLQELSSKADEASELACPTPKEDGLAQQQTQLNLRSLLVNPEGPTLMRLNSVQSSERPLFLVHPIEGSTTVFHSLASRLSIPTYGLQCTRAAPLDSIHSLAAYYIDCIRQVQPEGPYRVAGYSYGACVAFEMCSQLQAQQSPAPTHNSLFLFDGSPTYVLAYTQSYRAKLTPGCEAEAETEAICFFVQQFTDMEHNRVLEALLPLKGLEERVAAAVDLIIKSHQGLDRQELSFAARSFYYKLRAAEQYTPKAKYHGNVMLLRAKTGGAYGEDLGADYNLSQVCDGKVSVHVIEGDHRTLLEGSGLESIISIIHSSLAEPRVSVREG
smiles,measurement,setting,value
O=C1c2ccccc2C(=O)N1CCc1noc(-c2ccc(CN3CCCCCC3)s2)n1,outcome,[1],inactive
same,outcome,[2],inactive
same,outcome,[3],inactive
same,outcome,[4],inactive
same,outcome,[5],inactive
same,outcome,[6],inactive
same,AC50,[7],8.04 µM (active)
same,outcome,[8],inactive
same,outcome,[9],inactive
same,outcome,[10],inactive
same,outcome,[11],inactive
same,outcome,[12],inactive
same,outcome,[13],inactive
same,outcome,[14],inactive
same,outcome,[15],inactive
same,outcome,[16],inactive
same,outcome,[17],inactive
CCCCCCCCOC(=O)c1cc(O)c(O)c(O)c1,AC50,[1],2.44 µM (active)
same,outcome,[2],inactive
same,outcome,[3],inactive
same,outcome,[4],inactive
same,outcome,[5],inactive
same,outcome,[6],inactive
same,AC50,[7],50 µM (active)
same,outcome,[8],inactive
same,outcome,[9],inactive
same,outcome,[10],inactive
same,outcome,[11],inactive
same,outcome,[12],inactive
same,outcome,[13],inactive
same,outcome,[14],inactive
same,outcome,[15],inactive
same,outcome,[16],inactive
same,outcome,[17],inactive
O=c1c(-c2ccc(O)cc2)coc2cc(O)cc(O)c12,AC50,[1],12.4 µM (active)
same,outcome,[2],inactive
same,outcome,[3],inactive
same,outcome,[4],inactive
same,outcome,[5],inactive
same,outcome,[18],inactive
same,outcome,[6],inactive
same,outcome,[19],inactive
same,outcome,[8],inactive
same,outcome,[9],inactive
same,AC50,[20],12.3 µM (active)
same,outcome,[10],inactive
same,outcome,[11],inactive
same,outcome,[12],inactive
same,outcome,[13],inactive
same,outcome,[14],inactive
same,AC50,[15],9.92 µM (active)
same,outcome,[16],inactive
same,outcome,[17],inactive
